Test results from PubChem BioAssay (NCATS).
Results filed as inconclusive are left out. A call without a number means that no potency is given here. Activity calls are given as the source filed them. The call rests on the fitted dose curve; in most records, active means well fitted cell-killing curve with a large enough effect; inconclusive means small, poorly fitted or top-dose-only effect, or effect the other way; inactive means flat fitted curve, though single readings scatter.

Columns and labels:
Assay in all cases: Primary qHTS to identify gynecologic anti-cancer compounds using libraries of approved drugs and bioactive compounds (AID 1345084); further: nearly all actives have a fitted effect of over 55% in size
Settings in all cases: Gynecologic cancer cell panel viability, ATPlite luminescence, 48 h; series mostly up to 57.5 µM
PA-1 = tested on: PA-1
How it was run: (§1)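 Measured: luminescence after ATPlite addition (15 min, RT). Exposure: 48 h, 37 C, 5% CO2.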

Tov-21-G = tested on: Tov-21-G
How it was run: as §1

Tov112D = tested on: Tov112D
How it was run: as §1
Potency means the concentration at half of the fitted maximal effect.

Compound | Potency (PA-1) | Potency (Tov-21-G) | Potency (Tov112D)
CC#CC(=O)Nc1ccc2ncnc(Nc3cccc(Br)c3)c2c1 | 7.94 µM (active) | 14.1 µM (active) | 12.6 µM (active)
Cc1nc2cc(C(=O)NCc3ccccn3)nn2c(C)c1Cc1cccc(Cl)c1 | inactive | inactive | inactive
CC[C@H](C(=O)Nc1ccccc1N1CCCC1)c1ccccc1 | inactive | inactive | inactive
S=C(c1ccc(-c2ccc(Cl)c(Cl)c2)o1)N1CCCCC1 | inactive | inactive | inactive
CC(O)(C(=O)C1CC1(CO)COC1OC(CO)C(O)C(O)C1O)C1C(O)CC2C3CC=C4CC(O)CC(O)C4(C)C3C(O)CC21C (configuration not stated) | 1.78 µM (active) | 0.562 µM (active) | 0.562 µM (active)
C/C=C(\C)C(=O)OC1C[C@@]2(COC(C)=O)O[C@H]2/C=C\[C@@]2(C)O[C@@H]2[C@H]2OC(=O)C(COC(C)=O)=C12 (some centres not stated) | inactive | inactive | inactive
O=C(O)c1ccc(N2C(=O)/C(=C/c3ccc(-c4ccc([N+](=O)[O-])cc4)o3)C=C2c2ccccc2)cc1 | inactive | inactive | inactive
OC[C@H]1O[C@@H](OC/C=C/c2ccc(O)cc2)[C@H](O)[C@@H](O)[C@@H]1O | inactive | inactive | inactive
Cn1c(CO)c(-c2ccccc2)c2cc([N+](=O)[O-])ccc21 | inactive | inactive | inactive
C=C(C)[C@@H]1CC[C@]2(C(=O)O)CC[C@]3(C(=O)O)[C@H](CCC4[C@@]5(C)CCC(=O)C(C)(C)C5CC[C@]43C)C12 (some centres not stated) | inactive | inactive | inactive
Cn1nc(C(C)(C)C)cc1C(=O)N[C@@H](Cc1cccc(Cl)c1)C(=O)NCC#N | inactive | inactive | inactive
O=c1cc(N2CCOCC2)nc2c3ccccc3ccn12 | inactive | inactive | inactive
COc1ccc(NC(=O)c2ccc(-c3ccc(C(=N)N)cc3C)cc2)cc1N1CCN(C)CC1 | inactive | inactive | inactive
CCOc1cccc(NC(=O)c2ccc(N3CCCC3)c(C(F)(F)F)c2)c1 | inactive | inactive | inactive
O=C(NNc1nc2cc(F)ccc2n2cccc12)c1cnccn1 | 3.55 µM (active) | 8.91 µM (active) | 6.31 µM (active)
C/C(=C/CO)CCC1C(C)CCC2C(C)(C)CCCC12C (configuration not stated) | inactive | inactive | inactive
COc1ccccc1C(=O)Nc1cc2c(cc1N1CCCC1)n(C)c(=O)n2C | inactive | inactive | inactive
COCCN(C(=O)c1cc(OC)c(OC)c(OC)c1)c1nc(-c2ccccc2)cs1 | inactive | inactive | inactive
CC(=O)O[C@@H]1CC[C@@]2(C)[C@H](CC[C@@H]3[C@@H]2C[C@H](OC(C)=O)[C@]2(C)[C@@H](C(C)=O)CC[C@@H]32)C1 | inactive | inactive | inactive
CC(=O)O[C@@H]1C[C@@]2(C)C(CC[C@]3(C)C2CC=C2C4CC(C)(C)CC[C@]4(C(=O)O)CC[C@]23C)C(C)(C)[C@H]1O (some centres not stated) | inactive | inactive | inactive
CC(C)n1c(=O)c(C(=O)NC2CC3CCC(C2)N3C[C@@H](O)CN(C)S(C)(=O)=O)cc2ccccc21 (some centres not stated) | inactive | inactive | inactive
CN(C)Cc1ccc(-c2cnn3c(-c4cccc(NC(=O)c5cccc(C(F)(F)F)c5)c4)ccnc23)cc1 | inactive | inactive | inactive

Compound | Potency (PA-1) | Potency (Tov-21-G) | Potency (Tov112D)
CCOc1cn(-c2ccc(F)cc2C)nc1C(=O)Nc1ccc(Oc2ccnc3cc(OC)c(OC)cc23)c(F)c1 | inactive | inactive | inactive
CCCOc1ccc(CCc2nc3cc(-c4c(C)noc4C)ccc3n2CCN2CCOCC2)cc1 | inactive | inactive | inactive
C=C1C(=O)OC2CC(C)C(CCC(C)O)=CCC12 (configuration not stated) | inactive | inactive | inactive
Cc1cnc(-c2ccccc2C(C)C)nc1NCc1ccc(-n2ccnn2)cc1 | inactive | inactive | inactive
N#Cc1ccc(-c2ccc(S(=O)(=O)Nc3cccc(N)n3)cc2)cc1 | inactive | inactive | inactive
O=C(Nc1ccccc1Cl)c1cnc2ccc(C3CCNCC3)cn12 | 0.891 µM (active) | 1.58 µM (active) | inactive
Nc1ncnc2c1nc(Cl)n2C1OC2COP(=O)(O)OC2C1O (configuration not stated) | 8.91 µM (active) | 8.91 µM (active) | 5.01 µM (active)
CC(C)(N)c1ncc(-c2ccc(OC(F)(F)F)cc2)[nH]1 | inactive | inactive | inactive
COc1ccc2c(c1)C(C(=O)N(Cc1ccc(N(C)C)cc1)c1ccc(C(C)C)cc1)CCC2 (configuration not stated) | inactive | inactive | inactive
COC(=O)CC1OC(C)C2=C(O)c3c(O)cccc3C(=O)C23OC13 (configuration not stated) | 3.98 µM (active) | 6.31 µM (active) | 6.31 µM (active)
Nc1cccc(CNC(=O)c2ccc(Oc3ccc(OCc4cccc(F)c4)cc3)nc2)c1 | inactive | inactive | inactive
COc1cc(-c2cn(C3CCc4c(F)cccc4N(CC(F)(F)F)C3=O)nn2)ccc1-n1cnc(C)c1 (configuration not stated) | inactive | inactive | inactive
O=C(NCc1ccccc1-c1ccccc1C(=O)NCCc1ccccn1)OCc1ccccc1 | inactive | inactive | inactive
COc1cc2c(cc1NS(=O)(=O)c1ccc(Br)cc1C)n(C)c(=O)n2C | inactive | inactive | inactive
COc1cc(O)cc(/C=C/c2cccc(O)c2)c1 | inactive | inactive | inactive
N#CC(CCCN1CCN(/N=C/c2cccnc2)CC1)(c1ccccc1)c1ccccc1 | inactive | inactive | inactive
Cc1nc(C#Cc2ccnc(Cl)c2)c(C)n1-c1ccc(F)cc1 | inactive | inactive | inactive
CCCC(Nc1nc(-c2ccc(NC(=O)NCC)c(OC)c2)ncc1C)c1cccnc1 (configuration not stated) | 0.251 µM (active) | 0.316 µM (active) | 0.158 µM (active)
N#Cc1cc(C2=Nc3ccc(Br)cc3NC(=O)C2)ccn1 | inactive | inactive | inactive
C=C1CCC2C(C)(C)CCCC2(C)C1CC/C(C)=C\CO (configuration not stated) | inactive | inactive | inactive
Cc1ccc(NC(=O)c2ccc(CN3CCNCC3)cc2)cc1Nc1nccc(-c2cccnc2)n1 | 12.6 µM (active) | 28.2 µM (active) | 28.2 µM (active)
O=C(Nc1cccc([N+](=O)[O-])c1)c1cccc(S(=O)(=O)N2CCCCCC2)c1 | inactive | inactive | inactive
